From PubChem BioAssay
Compounds with a hit are over-represented: about 10% of the library has one in this group of screens.
GPT2 inh = blocks human glutamate pyruvate transaminase 2 | Recombinant GPT2, coupled pyruvate oxidase/HRP Amplex Red fluorescence | Potency, µM (highest dose often 57.7 µM), for inactives: at the top dose activity change, negative = inhibition, most hits filed as inhibitors | hit rate 0.25% among 100,000; note: % is set by controls: 0 for no effect and ±100 for the full control effect; nearly all actives have a fitted effect of over 60% in size
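GPT2 10ng/uL, a-KG 250uM, L-Ala 2mM, HEPES pH7.5 + 0.0001% Tween; 30 min RT. Then Amplex mix (PO/HRP/ThPP), 30 min RT dark, fluorescence. AOA 50uM used as positive control.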
FLuc inh-1 = inhibitors of firefly (Photinus pyralis) luciferase | P08659 | purified P. pyralis luciferase, luminescence, biochemical | Potency, µM (titrated, usually from 115 µM), actives largely listed as inhibitors | hit rate 2.5% among 76,000 | AID 1347043; note: % is set by controls: 0 for no effect and ±100 for the full control effect; nearly all actives have a fitted effect of over 65% in size
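Cell-free enzyme assay, 10nM P. pyralis luciferase, luciferin and ATP each at 10uM. Inhibition profiled over a 6-point titration, read as luminescence.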
HEK293 tox = kills HEK 293 cells; hit rate 6.6% among 94,000; Potency, µM (top dose mostly 115 µM), for the others: top-dose activity change, negative = cytotoxicity, most hits filed as inhibitors; HEK 293 viability, ATP luminescence (CellTiter-Glo), 48-72 h; note: % is set by controls: 0 for no effect and ±100 for the full control effect; nearly all actives have a fitted effect of over 60% in size
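Pintool-delivered compounds were incubated with HEK 293 cells (250 cells/well) at 37 degree Celsius for 48 or 72 hr. ATP-dependent luminescence (CellTiter-Glo) then reported remaining viable cells.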
hNpr1 antagonist = human Npr1 receptor antagonism; HEK293 hNpr1 GloSensor cGMP, ANP-stimulated luminescence; Potency, µM (titrated, usually from 46.3 µM), inactives show top-dose activity change, negative = inhibition, actives largely listed as inhibitors; hit rate 1.6% among 76,000; P16066; AID 1347048; calls by dose curve; note: % is set by controls: 0 for no effect and ±100 for the full control effect; nearly all actives have a fitted effect of over 60% in size
Target sequence (P16066 whole entry, looked up): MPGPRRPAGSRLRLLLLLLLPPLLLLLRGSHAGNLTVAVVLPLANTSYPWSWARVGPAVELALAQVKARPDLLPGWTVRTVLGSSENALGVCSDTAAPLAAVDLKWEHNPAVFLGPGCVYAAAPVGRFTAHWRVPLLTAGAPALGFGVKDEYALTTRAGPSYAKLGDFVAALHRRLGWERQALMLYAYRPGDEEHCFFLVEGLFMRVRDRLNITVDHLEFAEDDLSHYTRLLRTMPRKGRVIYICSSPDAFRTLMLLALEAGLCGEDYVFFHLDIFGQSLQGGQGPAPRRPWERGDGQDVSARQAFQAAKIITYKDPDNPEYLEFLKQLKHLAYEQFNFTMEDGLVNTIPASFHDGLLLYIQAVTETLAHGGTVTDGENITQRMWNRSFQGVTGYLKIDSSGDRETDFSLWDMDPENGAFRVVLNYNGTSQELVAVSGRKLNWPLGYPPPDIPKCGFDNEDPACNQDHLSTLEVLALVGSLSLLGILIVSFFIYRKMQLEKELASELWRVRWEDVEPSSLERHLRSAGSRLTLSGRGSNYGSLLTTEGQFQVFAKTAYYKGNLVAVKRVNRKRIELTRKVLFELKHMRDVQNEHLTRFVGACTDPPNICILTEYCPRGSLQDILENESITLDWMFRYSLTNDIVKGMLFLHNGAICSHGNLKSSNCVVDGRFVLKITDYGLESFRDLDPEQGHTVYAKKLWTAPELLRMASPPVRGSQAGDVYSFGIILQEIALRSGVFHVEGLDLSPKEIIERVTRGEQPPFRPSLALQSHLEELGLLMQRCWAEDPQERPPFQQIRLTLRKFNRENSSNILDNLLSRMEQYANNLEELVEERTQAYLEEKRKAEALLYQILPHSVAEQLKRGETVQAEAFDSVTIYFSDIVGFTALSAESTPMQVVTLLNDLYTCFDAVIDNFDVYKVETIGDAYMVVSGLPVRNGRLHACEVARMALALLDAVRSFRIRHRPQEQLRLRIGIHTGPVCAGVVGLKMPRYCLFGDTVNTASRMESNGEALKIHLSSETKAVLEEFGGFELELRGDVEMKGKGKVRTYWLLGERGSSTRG
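HEK293 cells stably expressing human Npr1 and cGMP GloSensor pGS-40F, loaded 2 h with 2% GloSensor reagent, given compound 30 min at room temperature. Luminescence read before and 20 min after 0.1 nM hNppA.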
3T3 cytotox = cytotoxic compounds in NIH 3T3 cells | NIH 3T3 viability, CellTiter-Glo ATP luminescence, 48-72 h | Potency, µM (highest dose often 96.7 µM), for inactives: at the top dose activity change, negative = cytotoxicity, hits mostly inhibitors | hit rate 4.3% among 94,000; note: % is set by controls: 0 for no effect and ±100 for the full control effect; nearly all actives have a fitted effect of over 55% in size
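NIH 3T3 cells at 400 cells/well received 23 nL of compound by pintool and were incubated 48 or 72 h at 37 °C. Viability was read as ATP-coupled CellTiter-Glo luminescence.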
FLuc SDR -ATP = binders stabilizing firefly luciferase, without ATP; shares compounds with FLuc inh-1; hit rate 7.8% among 1,300; Purified FLuc-C-HiBiT, Nano-Glo HiBiT luminescence, no ATP; AID 1963318; Potency, µM (highest dose often 32.7 µM), without a hit: at the highest dose activation (signal gain), actives largely listed as activators; note: nearly all actives have a fitted effect of over 55% in size
FLuc SDR ATP = stabilizes firefly luciferase with ATP present; Potency, µM (series often up to 32.7 µM), inactives show at the highest dose activation (gain of signal), most hits filed as activators; purified FLuc-C-HiBiT + ATP, HiBiT complementation luminescence; hit rate 8.7% among 1,300; shares compounds with FLuc inh-1;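 note: signal reports ligand binding via conformational change of the enzyme rather than luciferase catalysis; % of control where 0% means no effect; nearly all actives have a fitted effect of over 55% in size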
FLuc inh-2 = blocks firefly luciferase enzymatic activity. shares compounds with FLuc inh-1. AID 1963320. hit rate 42% among 1,300. purified FLuc-C-HiBiT enzyme, luciferin luminescence. Potency, µM (series often up to 32.7 µM), inactives show at the highest dose activity change, negative = inhibition, most hits filed as inhibitors; note: % is set by controls: 0 for no effect and ±100 for the full control effect; nearly all actives have a fitted effect of over 70% in size
An asterisk follows results filed as active; i = inactive; ? = inconclusive; · = no result shown; [ ] = remark or other dose. Unless noted, calls come from the whole dose curve; as a rule, active = well fitted curve in the direction sought with a large enough effect; inconclusive = small, poorly fitted or top-dose-only effect, or another doubt; inactive = no such curve, though single readings can be large; an effect the other way counts as inactive or inconclusive. Potency is the fitted concentration of half-maximal effect.

SMILES	GPT2 inh	FLuc inh-1	HEK293 tox	hNpr1 antagonist	3T3 cytotox	FLuc SDR -ATP	FLuc SDR ATP	FLuc inh-2
O=C(Nc1ccc2ncnc(N3CCCCC3)c2c1)c1ccccc1Cl	-7%	i	?	-16%	?	·	·	·
Cc1ccc(NC(=O)N2CCC(CCNC(=O)C3CCC3)CC2)cc1F	1%	11µM*	-12%	-23%	-24%	?	?	?
COc1ccc(Nc2n[nH]c(C(O)c3cccc(C(F)(F)F)c3)n2)cn1 (centres undefined)	i	i	?	-22%[70.6 µM]	?	·	·	·
O=C(Nc1ccc(Cl)cc1)Nc1ccc2n(c1=O)C[C@H]1C[C@@H]2CN(C(=O)c2ccc3ccccc3c2)C1	2%	14µM*	28µM*	-23%	40µM*	13%	8%	?
Fc1ccccc1Cc1cn2cc(-c3ccc(Cl)cc3)nc2s1	·	·	·	·	·	20%	?	1.6µM*
OCc1ccnc(-c2ccc(-c3ccn[nH]3)cc2)c1	-4%	10µM*	0%	5µM*	-14%	23%	?	?
Cc1ccc(-c2cc3c(=O)n(CCNC(=O)c4ccccc4F)ccn3n2)c(C)c1	i	6.3µM*	?	-13%	-18%	?	?	7µM*
CC(C)N(Cc1cn(Cc2ccccc2)nc1-c1cc2ccccc2o1)CC1CCC(=O)N1 (centres undefined)	?	i	2%	0%	-6%	·	·	·
CCOc1ccc2nc(N3CCN(C(=O)c4ccco4)CC3)sc2c1	·	·	·	·	·	24%	15%	?
Cc1ccn2c(Nc3ccc(C(C)C)cc3)c(-c3cccs3)nc2c1	·	·	·	·	·	17%	15%	?
Cc1ccc(NC(=O)c2oc3ccc4c(c3c2C)C(=O)CC(C)(C)O4)c(C)c1	·	·	·	·	·	20%	?	?
N#Cc1c(-n2ncnc2-c2ccc(Br)cc2)sc2c1CCCCC2	·	·	·	·	·	23%	21%	9.9µM*
CCN1CCN(c2ccc(-c3cccc(N)c3)nn2)CC1	i	14µM*	?	?	?	23%	?	9.9µM*
COc1ccccc1C(=O)NCCn1ccn2nc(-c3ccc(C)cc3C)cc2c1=O	-11%	10µM*	?	-26%	?	19%	13%	?
CCOc1ccc(NC(=O)Nc2cccc(C(=O)O)c2)cc1	·	·	·	·	·	4.4µM*	0.007µM*	0.0088µM*
Clc1cccc(-n2ncc3c(N4CCCCC4)ncnc32)c1	·	·	·	·	·	6.2µM*	?	0.99µM*
OC[C@@H]1CN(c2ccc(-c3nc(-c4cccc(C(F)(F)F)c4)no3)cn2)C[C@H]1CO	i	i	?	-23%	-30%	·	·	·
CC1CCC(NC(=O)c2cc(-c3ccc[nH]3)n[nH]2)CC1 (centres undefined)	-28%	?	5%	5%	0%	·	·	·
CCc1cc(C(=O)N2CCC3(CC2)OCCCC3O)n(C)n1 (centres undefined)	i	i	-4%	-2%	-4%	·	·	·
COc1cccc(-c2ccc(C(=O)N3CCC(NC(=O)Cc4ccc(C(F)(F)F)cc4)CC3)cc2)c1	i	·	?	·	?	·	·	·
COC[C@@]12CC[C@@H](N3CCOCC3)C[C@H]1CCN(Cc1cccc3nonc13)C2	?	i	-18%	4%	?	·	·	·
